Screens: PubChem, National Center for Advancing Translational Sciences (NCATS)
Compounds with a hit are over-represented: about 19% of the library has one in this group of screens.
IL1B secr inh: qHTS for Inhibitors of Inflammasome Signaling: IL-1-beta AlphaLISA Primary Screen; hit rate 4.7% among 360,000; activity change, % at 57.5 µM; THP-1 LPS/ATP IL-1B secretion, AlphaLISA, 16 h; stronger effect = lower value; in the data active means activity change below about -50%; inconclusive means mostly about -30% to -49%; further: on the % scale 0 is the no-effect control and ±100 the full control effect
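THP-1 cells pretreated 1 hr with compounds (up to 57.5 uM final), then stimulated with LPS (250 ng/mL final) plus ATP (1.25 mM final); secreted IL-1B measured by AlphaLISA after 16 hr, decreased signal indicating inhibition.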
DT40 TDP1 no CPT: qHTS for Inhibitors of human tyrosyl-DNA phosphodiesterase 1 (TDP1): qHTS in cells in absence of CPT; DT40 Tdp1-/- hTDP1 cells, no CPT, ATP luminescence, 48 h; Potency, µM (titrated, usually from 46.2 µM), inactives show at the top dose activity change, negative = growth inhibition, actives largely listed as inhibitors; hit rate 15% among 420,000; further: potency means the concentration at half of the fitted maximal effect; on the % scale 0 is the no-effect control and ±100 the full control effect; nearly all actives have a fitted effect of over 55% in size
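Luminescent ATP content (CellTiter-Glo) served as the growth readout. Knockout chicken DT40 cells expressing human TDP1 were exposed to compounds without camptothecin for a minimum 48 hr at 37 °C.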
HepG2 viability: qHTS for Inhibitors of TGF-b: Cytotox Counterscreen. HepG2 CAGA-GFP viability, ATP luminescence, 18 h. Potency, µM (titrated, usually from 46.1 µM), for inactives: at the top dose activity change, negative = cytotoxicity, hits mostly cytotoxic. hit rate 0.76% among 410,000. AID 588856, 2011; further: potency means the concentration at half of the fitted maximal effect
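HepG2 CAGA-GFP cells (1000/well, DMEM with 1% FBS) received compound, then TGF-beta at 500 pg/mL final, and were incubated 18 hours at 37 degrees C. Viability was read by CellTiter-Glo luminescence. Media-only wells were set as complete cell-killing and DMSO as no toxicity.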
TDP1 cell CPT: qHTS for Inhibitors of human tyrosyl-DNA phosphodiesterase 1 (TDP1): qHTS in cells in presence of CPT | Potency, µM (top dose mostly 46.2 µM), for the others: top-dose activity change, negative = growth inhibition, usual class: inhibitors | AID 686979, 2013 | hit rate 12% among 420,000 | chicken DT40 Tdp1-/-;hTDP1 cells + 20 nM CPT, ATP luminescence, 48 h; further: potency means the concentration at half of the fitted maximal effect; on the % scale 0 is the no-effect control and ±100 the full control effect; nearly all actives have a fitted effect of over 55% in size
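Cell growth measured by CellTiter-Glo luminescence after a minimum 48 h, 37 C compound exposure with 20 nM CPT in Tdp1-knockout DT40 cells stably expressing hTDP1, seeded 400/well; qHTS titration format.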
TGFb SMAD3 inh: qHTS for Inhibitors of TGF-b; HepG2 CAGA-GFP TGF-b/SMAD3 reporter, GFP fluorescence, 18 h; TGF-beta stimulated, 500 pg/mL final; Potency, µM (titrated, usually from 46.1 µM), inactives show at the top dose activity, negative = inhibition, hits mostly inhibitors; hit rate 1.2% among 410,000; AID 588855, 2011; further: potency means the concentration at half of the fitted maximal effect; on the % scale 0 is the no-effect control and ±100 the full control effect; nearly all actives have a fitted effect of over 65% in size
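Read-out: total well GFP (ex488/em500-530) summed from mean per-cell fluorescence. Cells: HEPG2 CAGA-GFP, 1% FBS DMEM, 18 h at 37 degrees C with 500 pg/mL final TGF-beta. Unstimulated wells served as the full-inhibition control; stimulated DMSO wells = 0%.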
TDP1 inh: qHTS Assay for Inhibitors of Tyrosyl-DNA Phosphodiesterase (TDP1) | Tyrosyl-DNA phosphodiesterase 1 (Homo sapiens), Q9NUW8 | recombinant TDP1, AlphaScreen DNA substrate cleavage | Potency, µM (titrated, usually from 130 µM), inactives show at the top dose activity change, negative = inhibition, actives largely listed as inhibitors | hit rate 0.28% among 350,000 | AID 485290, 2010; further: potency means the concentration at half of the fitted maximal effect; on the % scale 0 is the no-effect control and ±100 the full control effect; nearly all actives have a fitted effect of over 40% in size
Target sequence (Q9NUW8 whole entry, looked up): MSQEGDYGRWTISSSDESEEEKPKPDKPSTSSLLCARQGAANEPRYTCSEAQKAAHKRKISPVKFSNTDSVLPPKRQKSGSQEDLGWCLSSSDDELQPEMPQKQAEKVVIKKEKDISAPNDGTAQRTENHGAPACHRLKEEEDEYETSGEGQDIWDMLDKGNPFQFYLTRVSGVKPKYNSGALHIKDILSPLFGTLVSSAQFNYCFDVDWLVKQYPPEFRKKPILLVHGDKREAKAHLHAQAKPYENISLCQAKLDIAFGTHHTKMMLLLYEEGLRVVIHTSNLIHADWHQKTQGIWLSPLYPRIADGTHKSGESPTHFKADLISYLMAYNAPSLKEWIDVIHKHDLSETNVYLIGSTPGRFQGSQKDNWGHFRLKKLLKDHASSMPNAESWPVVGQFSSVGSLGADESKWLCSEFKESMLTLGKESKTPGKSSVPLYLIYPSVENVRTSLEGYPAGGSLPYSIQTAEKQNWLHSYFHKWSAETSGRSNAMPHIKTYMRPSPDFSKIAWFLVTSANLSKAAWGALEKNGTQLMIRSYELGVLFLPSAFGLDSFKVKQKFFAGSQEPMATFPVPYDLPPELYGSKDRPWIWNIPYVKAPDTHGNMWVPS
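Recombinant E. coli-expressed Tdp1 (1 nM) preincubated with compound 15 min at RT, then 5'-biotin/3'-phosphotyrosine-FITC DNA substrate (15 nM) added for 5 min. AlphaScreen beads (10 ug/ml) added, 10 min RT; tyrosine-FITC cleavage read as signal loss.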
* hit, by the source's call; ? = inconclusive; nt = no result shown; [ ] = remark or other dose. Unless noted, the call rests on the fitted dose curve; in most records, active means well fitted curve in the direction sought with a large enough effect; inconclusive means small, poorly fitted or top-dose-only effect, or another doubt; inactive means no such curve, though single readings can be large; an effect the other way counts as inactive or inconclusive.

SMILES | IL1B secr inh | DT40 TDP1 no CPT | HepG2 viability | TDP1 cell CPT | TGFb SMAD3 inh | TDP1 inh
O=c1[nH]c2cc([N+](=O)[O-])ccc2c2ccc([N+](=O)[O-])cc12 | 7.1 | 14.6µM* | 2.6% | 9.2µM* | ? | nt
S=c1[nH]c2ccc3ccccc3c2[nH]1 | 9.6 | -5.0% | -2.7% | -13.3% | -1.5% | 1.2%
COc1ccc(N2CCN(c3ccc(N4C(=O)COCC4=O)cc3[N+](=O)[O-])CC2)cc1 | -4.3 | 9.2µM* | -13.7% | ? | 2.7% | -3.4%
CCOc1ccccc1-c1nnc2n1N=C(c1ccccc1OC)CS2 | nt | nt | nt | nt | nt | 13.8%
O=C(Nc1ccccc1)c1cc(C2COCCN2C(=O)c2ccccn2)on1 (stereo not given) | -1.3 | ? | -3.4% | -10.1% | -3.9% | nt
CN(C)CCN(Cc1ccco1)C(=O)c1oc2ccccc2c1NC(=O)COc1ccccc1 | -50.4* | -1.0% | -15.2% | ? | 6.0% | 6.5%
CCc1cc2c(=O)c(-c3nc4ccccc4n3C)coc2c(CN2CCC(C)CC2)c1O | 54.8 | 6.51µM* | -4.3% | ? | 0.0% | nt
Cc1ccc(S(=O)(=O)N2CCC(C(=O)NCc3ccccc3Cl)CC2)cc1 | -12.1 | ? | -1.8% | ? | ? | 0.0%
Cc1ccc(OCC(=O)NNC(=S)NC(=O)c2ccc(Br)o2)c(C)c1 | 28.3 | 13µM* | -0.3% | ? | 0.0% | 2.5%
S=C(NCCc1ccccc1)NCc1cccc(Cl)c1 | 7.7 | 3.2% | -44.2% | 1.5% | 12.6µM* | 5.8%
CC1CCCC(NC(=O)c2ccc3snnc3c2)C1C (stereo not given) | -2.7 | ? | -21.3% | ? | -13.0% | 2.7%
Cc1ccc(S(=O)(=O)NC(=O)NC2CCCCCCC2)cc1 | nt | 4.6% | nt | 13.3% | nt | nt
COc1ccc(C(=O)N2CCCCC2c2cc(C(=O)Nc3cccc(C#N)c3)no2)cc1 (stereo not given) | -11.9 | ? | -29.6% | 23.1µM* | 18.2% | nt
O=C(CCS(=O)(=O)c1ccc(Br)cc1)N1CCN(c2ccc(Cl)cc2)CC1 | 7.7 | 14.6µM* | -4.5% | ? | 10.5% | 1.0%
CN(C)/C=N/c1nc2nccc(-c3ccccc3)n2n1 | 14.9 | ? | -8.8% | ? | -3.4% | 4.8%
Clc1ccc(CSc2nc3ccncc3[nH]2)cc1 | 15.6 | ? | -58.7% | ? | 4.1% | 1.3%
COC(=O)[C@@H]1C[C@@H]2CC[C@@H](O)C[C@@H]2N1Cc1ccc(C)s1 | nt | nt | nt | nt | nt | 5.1%
O=C(c1ccco1)N1N=C(c2ccc(Br)cc2)CC1(O)C(F)(F)F (stereo not given) | -63.5* | ? | -41.2% | -1.6% | 7.94µM* | 2.5%
COc1cc(SC)ccc1C(=O)N1CCN(c2ccccc2OC)CC1 | 29.8 | 4.61µM* | -15.9% | 20.6µM* | -10.3% | -5.1%
Cc1ccc(/C=N/NC(=O)c2cc(-c3ccc(C)o3)[nH]n2)cc1 | 5.9 | 14.6µM* | -10.0% | 13µM* | 2.0% | nt
COc1cccc(C2c3c(-c4ccccc4O)n[nH]c3C(=O)N2Cc2ccco2)c1 (stereo not given) | 0.0 | ? | -22.6% | ? | ? | nt
CCCCn1c(=N)n(CC(O)c2ccccc2)c2ccccc21 (stereo not given) | -67.0* | 23.1µM* | -16.5% | 14.6µM* | 3.7% | 2.6%
Cc1ccccc1-c1noc(-c2cccnc2N(C)Cc2ccc(Cl)cc2)n1 | nt | ? | -14.1% | ? | -9.0% | 11.4%
Cc1ccc(NS(=O)(=O)c2ccc(-n3cccn3)cc2)cc1F | -3.4 | -18.9% | -27.6% | ? | ? | 0.9%
COc1ccc(CCN(CC(=O)NC2CCCC2)C(=O)Cn2nnc(-c3ccc(C)o3)n2)cc1OC | 0.0 | -0.9% | 10.8% | 1.3% | ? | 3.7%
SMILES | IL1B secr inh | DT40 TDP1 no CPT | HepG2 viability | TDP1 cell CPT | TGFb SMAD3 inh | TDP1 inh
Cc1ccc(Cl)cc1-n1ncc2c(NCCC3=CCCCC3)ncnc21 | nt | ? | -41.2% | 16.4µM* | ? | 2.6%
COc1ccc(C(=O)Nc2ccccc2C(=O)Nc2ccc(C(=O)O)cc2)cc1 | 2.2 | -11.2% | -26.2% | 1.6% | 4.4% | 6.7%
O=C(Nc1cccnc1)C1Cc2c(-c3ccc4c(c3)OCO4)ccnc2O1 (stereo not given) | -56.8* | 1.03µM* | -15.6% | 20.6µM* | 7.6% | nt
CC1Cc2cc(S(=O)(=O)CCC(=O)Nc3ccc(OC(F)(F)F)cc3)ccc2N1C(=O)C1CC1 (stereo not given) | nt | 5.8µM* | -35.2% | 7.31µM* | ? | -8.5%
CCOCCCNC(=O)CN1C(=O)/C(=C\c2ccc(C)cc2)Sc2ccccc21 | 2.0 | ? | 4.4% | 20.6µM* | 11.3% | 0.0%
O=C(O)/C=C/C(=O)Nc1cccc(C(F)(F)F)c1 | -13.0 | -6.2% | -10.7% | 0.5% | -6.1% | 8.1%
Cc1ccccc1-c1nc(N2CCNCC2)c2ccccc2n1 | nt | -1.4% | nt | 16.5% | nt | nt
CN1/C(=C\C=N\NC(=O)c2ccccc2Br)C(C)(C)c2ccccc21 | 9.6 | ? | -0.7% | -26.4% | 0.0% | -0.6%
CN(C)CCCNc1nc2cc(-c3cncnc3)sc2c(=O)n1C | -0.7 | -27.4% | 12.7% | -29.3% | 20.2% | nt
C=CCn1c(SCC(=O)c2[nH]c(C)c(C(=O)OC)c2C)nc2scc(-c3ccc(OC)c(OC)c3)c2c1=O | 6.7 | 8.2µM* | -31.2% | 16.4µM* | 3.3% | 0.6%
CN(C(=O)COC(=O)c1c2c(nc3ccccc13)CCCC2)c1c(N)n(Cc2ccccc2)c(=O)[nH]c1=O | -54.1* | -16.0% | -2.9% | -4.6% | -12.9% | -6.2%
COc1ccc(-c2cc(C(F)(F)F)n3nc(C(=O)Nc4sc5c(c4C(=O)OC(C)C)CCC(C)C5)cc3n2)cc1 (stereo not given) | nt | 1.5% | 4.7% | 13.4% | 3.6% | 2.2%[12.3 µM]
CCOC(=O)N1CCC2(CC1)C(C#N)=C(N)Oc1n[nH]c(CSc3ccc(C)cc3)c12 | 8.2 | ? | -12.0% | 7.31µM* | 0.9% | 7.1%
C[C@@]12CCC3[C@@](CC[C@@H]4[C@](C)(C(=O)O)CCC[C@@]34C)(C[C@H]1O)C2 (stereo not given in full) | 2.8 | 1.9% | -7.1% | -0.3% | 11.1% | nt
